Data: PubChem BioAssay (EPA / NIEHS)
Several values for one entry are separate records, joined by “and”; a condition that tells them apart may be missing. Equal entries are not always repeated. Some structures have more than one record in an assay (separate samples or runs), and their calls can disagree. Activity calls are given as the source filed them. How the source made its calls: active means hit-call score of the fitted dose curve at least 0.9, where 1 is the maximum; inactive means score below 0.9.

How the values were obtained:
[1] = read-out: Intercellular Adhesion Molecule 1 (ICAM1), ICAM1 (gene 3383); test: BSK_BF4T_ICAM1: BioMAP Diversity Plus: BF4T Assay for Intercellular Adhesion Molecule 1 (ICAM1) Biomarker Activity (AID 2284260); conditions: primary human bronchial epithelial cells with fibroblasts
Method in brief: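 ICAM-1 levels measured by ELISA after 24 h chemical treatment of bronchial epithelial cell/dermal fibroblast co-cultures, read against DMSO baseline. Overt cytotoxicity checked in parallel cultures by sulforhodamine B staining.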

[2] = read-out: Interleukin-8 (IL8), CXCL8 (gene 3576); test: BSK_MyoF_IL8: BioMAP Diversity Plus: MyoF Assay for Interleukin-8 (IL8) Biomarker Activity (AID 2284261); conditions: primary human lung fibroblasts
Method in brief: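 IL-8 levels were measured by ELISA in human lung fibroblasts harvested 24 h after compound addition. Responses were analysed as gain of signal over the DMSO baseline.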

CD90, THY1 (gene 7070) = test: BSK_BF4T_CD90: BioMAP Diversity Plus: BF4T Assay for CD90 Biomarker Activity (AID 2284262); conditions: primary human bronchial epithelial cells with fibroblasts
Method in brief: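 CD90 levels by ELISA after 24 h treatment of human bronchial epithelial cell/dermal fibroblast cultures, analysed versus DMSO. Overt cytotoxicity checked in parallel cultures by sulforhodamine B staining.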

[3] = read-out: Interleukin-8 (IL8), CXCL8 (gene 3576); test: BSK_BF4T_IL8: BioMAP Diversity Plus: BF4T Assay for Interleukin-8 (IL8) Biomarker Activity (AID 2284263); conditions: primary human bronchial epithelial cells with fibroblasts
Method in brief: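 Human bronchial epithelial cells with dermal fibroblasts co-culture; IL-8 measured by ELISA 24 hours after dosing, fitted vs DMSO. Cytotoxicity tracked in parallel cultures by SRB total-protein staining.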

Decorin, DCN (gene 1634) = test: BSK_MyoF_Decorin: BioMAP Diversity Plus: MyoF Assay for Decorin Biomarker Activity (AID 2284265); conditions: primary human lung fibroblasts
Method in brief: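 Compound is added to lung fibroblast cultures; cells incubate 24 h; decorin is then measured by ELISA; the response is analysed upward against DMSO controls.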

KRT18 (gene 3875) = test: BSK_BF4T_Keratin818: BioMAP Diversity Plus: BF4T Assay for Keratin 818 Biomarker Activity (AID 2284266); conditions: primary human bronchial epithelial cells with fibroblasts
Method in brief: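 Keratin 8/18 levels quantified by ELISA after 24 h chemical treatment of bronchial epithelial cell/dermal fibroblast co-cultures, fitted in positive direction relative to DMSO. Parallel SRB staining tracks overt cytotoxicity.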

[4] = BSK_MyoF_SRB: Viability Assessment in the BioMAP Diversity Plus: MyoF Assay (AID 2284267); conditions: primary human lung fibroblasts;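 further: total protein by SRB absorbance in parallel cultures as cytotoxicity measure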
Method in brief: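 Lung fibroblast cultures, 24 h post-dose; fix 10% TCA, stain 0.1% SRB, read 560 nm. Signal = total protein as cytotoxicity measure; fitted relative to DMSO negative control.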

[5] = read-out: Matrix Metallopeptidase 1 (MMP1), MMP1 (gene 4312); test: BSK_MyoF_MMP1: BioMAP Diversity Plus: MyoF Assay for Matrix Metallopeptidase 1 (MMP1) Biomarker Activity (AID 2284268); conditions: primary human lung fibroblasts
Method in brief: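 Lung fibroblast cultures were dosed with test chemicals and, after 24 h, MMP1 levels were measured by ELISA; responses were referenced to DMSO and analysed for increases.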

[6] = read-out: TIMP metallopeptidase inhibitor 1 (TIMP1), TIMP1 (gene 7076); test: BSK_MyoF_TIMP1: BioMAP Diversity Plus: MyoF Assay for TIMP metallopeptidase inhibitor 1 (TIMP1) Biomarker Activity (AID 2284269); conditions: primary human lung fibroblasts
Method in brief: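 ELISA read-out of TIMP-1 from primary human lung fibroblast cultures 24 h after compound dosing; gain of signal relative to DMSO vehicle baseline defines activity.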

[7] = read-out: Interleukin-1 alpha (IL1a), IL1A (gene 3552); test: BSK_BF4T_IL1a: BioMAP Diversity Plus: BF4T Assay for Interleukin-1 alpha (IL1a) Biomarker Activity (AID 2284264); conditions: primary human bronchial epithelial cells with fibroblasts
Method in brief: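 ELISA read-out of IL-1α from bronchial epithelial cell/dermal fibroblast co-cultures 24 h after compound addition. Increases scored against DMSO negative control. Cytotoxicity monitored by sulforhodamine B staining of parallel cultures.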

Row | SMILES | AC50 [1] | outcome [2] | outcome (CD90, THY1 (gene 7070)) | outcome [3] | outcome (Decorin, DCN (gene 1634)) | outcome (KRT18 (gene 3875)) | AC50 [4] | outcome [4] | AC50 [5] | outcome [5] | outcome [6] | outcome [1] | outcome [7] | AC50 [2] | AC50 [3] | AC50 (Decorin, DCN (gene 1634)) | AC50 (KRT18 (gene 3875)) | AC50 (CD90, THY1 (gene 7070)) | AC50 [6]
1 | OCC(F)(F)C(F)(F)C(F)(F)C(F)(F)C(F)(F)C(F)(F)C(F)(F)C(F)(F)CO | 16.4 µM (active) and 12.2 µM (active) | inactive | inactive | inactive | inactive | inactive | 47.2 µM (active) | inactive | 49.5 µM (active) | inactive | inactive |  |  |  |  |  |  |  | 
2 | O=S(=O)(OCC(F)(F)F)C(F)(F)C(F)(F)C(F)(F)C(F)(F)F |  | inactive | inactive | inactive | inactive | inactive |  | inactive |  | inactive | inactive | inactive | inactive |  |  |  |  |  | 
3 | OCC(O)CC(F)(F)C(F)(F)C(F)(F)C(F)(F)C(F)(F)C(F)(F)C(F)(F)C(F)(F)F (stereo not given) |  | inactive | inactive | inactive | inactive | inactive |  | inactive |  | inactive | inactive | inactive |  |  |  |  |  |  | 
4 | CCOC(=O)CC(=O)C(F)(F)C(F)(F)F |  | inactive | inactive | inactive | inactive | inactive |  | inactive |  | inactive | inactive | inactive |  |  |  |  |  |  | 
5 | CNS(=O)(=O)C(F)(F)C(F)(F)C(F)(F)C(F)(F)C(F)(F)C(F)(F)C(F)(F)C(F)(F)F |  | inactive | inactive | inactive | inactive | inactive |  | inactive |  | inactive | inactive | inactive |  | 9.75 µM (active) | 46.3 µM (active) |  |  |  | 
6 | O=S(=O)(Cl)C(F)(F)C(F)(F)C(F)(F)C(F)(F)C(F)(F)C(F)(F)C(F)(F)C(F)(F)F |  | inactive | inactive | inactive | inactive | inactive |  | inactive |  | inactive | inactive | inactive |  |  |  | 22.3 µM (active) | 48.5 µM (active) |  | 
7 | OCCCC(F)(F)C(F)(F)C(F)(F)C(F)(F)C(F)(F)C(F)(F)C(F)(F)C(F)(F)F | 23.2 µM (active) and 34.2 µM (active) |  |  |  |  |  | 12.9 µM (active) and 12.4 µM (active) |  | 16.3 µM (active) | inactive |  |  |  | 11.9 µM (active) and 9.9 µM (active) | 47.9 µM (active) and 24.3 µM (active) | 16.4 µM (active) and 14.4 µM (active) | 47.1 µM (active) and 33.9 µM (active) | 20.6 µM (active) and 19.2 µM (active) | 14.5 µM (active) and 13.7 µM (active)
8 | NC(=O)C(F)(F)C(F)(F)C(F)(F)C(F)(F)C(F)(F)C(F)(F)C(F)(F)F |  | inactive | inactive | inactive | inactive | inactive |  | inactive |  | inactive | inactive | inactive |  |  |  |  |  |  | 
9 | OCC(O)CC(F)(F)C(F)(F)C(F)(F)C(F)(F)F (stereo not given) |  | inactive | inactive | inactive | inactive | inactive |  | inactive |  | inactive | inactive | inactive |  |  | 0.22 µM (active) |  |  |  | 
10 | NC(=O)C(F)(F)C(F)(F)C(F)(F)C(F)(F)C(N)=O |  | inactive | inactive | inactive | inactive | inactive |  | inactive |  | inactive | inactive | inactive |  |  |  |  |  |  | 
11 | FC(F)(F)C(F)(F)C(F)(F)C(F)(F)C(F)(F)C(F)(F)CC[Si](Cl)(Cl)Cl |  | inactive | inactive | inactive | inactive | inactive |  | inactive |  | inactive | inactive | inactive |  |  |  |  |  |  | 
12 | NC(O)(C(F)(F)F)C(F)(F)F |  | inactive | inactive | inactive | inactive | inactive |  | inactive |  | inactive | inactive | inactive | inactive |  |  |  |  |  | 
13 | O=C(O)C(F)(F)C(F)(F)C(F)(F)C(=O)O |  | inactive | inactive | inactive | inactive | inactive |  | inactive |  | inactive | inactive | inactive |  |  |  |  |  |  | 
14 | O=S(=O)(O)CCC(F)(F)C(F)(F)C(F)(F)C(F)(F)F |  | inactive | inactive | inactive | inactive | inactive |  | inactive |  | inactive | inactive | inactive |  |  |  |  |  |  | 
15 | NCC(F)(F)C(F)(F)C(F)(F)C(F)(F)C(F)(F)C(F)(F)C(F)(F)C(F)(F)F |  | inactive | inactive | inactive | inactive | inactive |  | inactive |  | inactive | inactive | inactive |  |  |  |  |  |  | 
16 | FC(F)(F)C(F)(F)C(F)(F)CC1CO1 (stereo not given) |  | inactive | inactive | inactive | inactive | inactive |  | inactive |  | inactive | inactive | inactive |  |  |  |  |  |  | 
17 | CCN(CCO)S(=O)(=O)C(F)(F)C(F)(F)C(F)(F)C(F)(F)C(F)(F)C(F)(F)C(F)(F)C(F)(F)F |  | inactive | inactive | inactive | inactive | inactive | 19.4 µM (active) and 23.3 µM (active) |  | 7.69 µM (active) and 8.4 µM (active) |  | inactive | inactive |  |  |  | 19.4 µM (active) |  |  | 30 µM (active)
18 | O=C(O)C(F)(F)C(F)(F)C(F)(F)C(F)(F)C(F)(F)C(F)(F)C(F)F |  | inactive | inactive | inactive | inactive | inactive |  | inactive |  | inactive | inactive | inactive |  |  |  |  |  |  | 
19 | NS(=O)(=O)C(F)(F)C(F)(F)C(F)(F)C(F)(F)C(F)(F)C(F)(F)F |  | inactive | inactive | inactive | inactive | inactive | 13.4 µM (active) and 30 µM (active) |  |  | inactive | inactive | inactive |  |  |  |  | 30 µM (active) |  | 
20 | NCC(F)(F)C(F)(F)C(F)(F)C(F)(F)C(F)(F)C(F)(F)F |  | inactive | inactive | inactive | inactive | inactive |  | inactive |  | inactive | inactive | inactive |  |  |  |  |  |  | 
21 | O=C(O)C(F)(F)C(F)(F)C(F)(F)OC(F)(F)F |  | inactive | inactive | inactive | inactive | inactive |  | inactive |  | inactive | inactive | inactive |  |  | 0.218 µM (active) |  |  |  | 
22 | FC(F)(F)C(F)(F)C(F)(F)C(F)(F)C(F)(F)C(F)(F)C(F)(F)CCI |  | inactive | inactive | inactive | inactive | inactive |  | inactive |  | inactive | inactive | inactive |  |  |  |  |  |  | 
23 | NC(=O)C(F)(F)C(F)(F)C(F)(F)F |  | inactive | inactive | inactive | inactive | inactive |  | inactive |  | inactive | inactive | inactive |  |  |  |  |  |  | 
24 | C=CC(=O)OCC(F)(F)C(F)(F)C(F)(F)COC(=O)C=C | 7.12 µM (active) and 9.76 µM (active) |  | inactive | inactive |  |  | 10.6 µM (active) |  |  | inactive |  |  |  | 16.5 µM (active) and 14.3 µM (active) | 10.8 µM (active) | 12.2 µM (active) and 9.13 µM (active) | 45.3 µM (active) and 51.1 µM (active) | 8.59 µM (active) | 16.9 µM (active) and 13.9 µM (active)
25 | OC(O)C(F)(F)C(F)(F)F |  | inactive | inactive | inactive | inactive | inactive |  | inactive |  | inactive | inactive | inactive |  |  |  |  |  |  | 
26 | NC(=O)C(F)(F)C(F)(F)C(F)(F)C(F)F |  | inactive | inactive | inactive | inactive | inactive |  | inactive |  | inactive | inactive | inactive |  |  |  |  |  |  | 
27 | O=C(Cl)C(F)(F)C(F)(F)C(F)(F)C(F)(F)C(F)(F)C(F)(F)F |  | inactive | inactive | inactive | inactive | inactive |  | inactive |  | inactive | inactive | inactive | inactive |  |  |  |  |  | 
